# An excerpt weighted towards active compounds, which were near 6.2% of everything screened.
# HT1080 IDH1KD tx: kills HT-1080 cells with IDH1 knockdown; HT-1080 IDH1 knockdown viability, ATP luminescence, 48 h; Potency, µM (titrated, usually from 46.1 µM), inactives show at the highest dose activity, negative = toxicity, hits mostly cytotoxic; hit rate 2% among 360,000; AID 686971;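 also: 0% = DMSO wells and -100% = cell-free medium wells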
#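 Assay cells: HT-1080 with IDH1 knockdown, 750 per well, RPMI/5% FBS. Exposure: 48 h at 37 °C following 2 h pre-incubation. Read: CellTiter-Glo luminescence; fitted concentration-response, curve class assigned.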
# KB-V1 cytotox: kills drug-selected multidrug resistant KB-V1 cells. KB-V1 MDR cells viability, CellTiter-Glo, 72 h. Potency, µM (highest dose often 46.1 µM), hits mostly cytotoxic. hit rate 3.4% among 400,000; also: % is scaled to controls: 0 for no effect and ±100 for the full control effect; nearly all actives have a fitted effect of over 60% in size
#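 Following 72 h at 37 degrees C with compound, KB-V1 cell viability was read by CellTiter-Glo luminescence, medium being phenol-red-free DMEM plus 10% FBS; concentration-response parameters came from normalized, curve-fitted qHTS data.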
# ATXN viability: reduces viability in counter-screen for ATXN expression inhibitors; S2 cells (HEK-293 line with an ATXN2-luciferase reporter) viability, CellTiter-Fluor protease fluorescence, 24 h; Potency, µM (highest dose often 56.7 µM), actives largely listed as cytotoxic; hit rate 0.49% among 400,000; AID 651635; also: nearly all actives have a fitted effect of over 40% in size
# KB-3-1 cytotox: kills parental KB-3-1 adenocarcinoma cells | KB-3-1 viability, CellTiter-Glo ATP luminescence, 72 h | Potency, µM (doses to about 46.1 µM), actives largely listed as cytotoxic | hit rate 1.4% among 400,000 | AID 1347075; also: % is scaled to controls: 0 for no effect and ±100 for the full control effect; nearly all actives have a fitted effect of over 60% in size
#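 Screening of KB-3-1 cells (DMEM, 10% FBS, phenol-red free) ran from lowest to highest compound concentration; after 72 h at 37 °C viability was read luminescently and curves fitted.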
# ATXN2 expr inh: reduces ATXN2 reporter expression in HEK-293 cells; hit rate 0.72% among 360,000; HEK-293 ATXN2-luciferase reporter, luminescence, 24 h; AID 1745845; Potency, µM (doses to about 57 µM), for inactives: top-dose activity change, negative = inhibition, actives largely listed as inhibitors; also: % is scaled to controls: 0 for no effect and ±100 for the full control effect; nearly all actives have a fitted effect of over 55% in size
#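 qHTS (up to 57 uM final) was run with 24 h compound exposure of reporter cells at 37 °C. Each well was multiplexed: SteadyGlo luminescence measured ATXN2-luciferase expression after a fluorogenic Gly-Phe-AFC viability readout (25 uM final).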
# HT1080-NT tox: kills 2HG-producing HT-1080-NT fibrosarcoma cells; hit rate 1.6% among 360,000; HT-1080-NT fibrosarcoma viability, CellTiter-Glo ATP luminescence, 48 h; Potency, µM (titrated, usually from 46.1 µM), for the others: top-dose activity, negative = less viability, hits mostly cytotoxic;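 also: NT is the 2HG producing partner of a matched IDH1 knockdown line; 0% = DMSO-treated cells and -100% = media-only wells without cells; nearly all actives have a fitted effect of over 55% in size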
#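 Viability by CellTiter-Glo luminescence after 48 h compound exposure at 37C of HT-1080-NT cells (750/well, RPMI, 5% FBS). % activity scaled between DMSO wells and medium-only wells, then curve-fitted and categorized by curve class.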
# The depositor's hits bear a star; i = inactive; ? = inconclusive; . = no result given; [ ] = another dose, or the depositor's remark. Calls follow the shape of the dose curve; as a rule, active = well fitted curve in the direction sought with a large enough effect; inconclusive = small, poorly fitted or top-dose-only effect, or another doubt; inactive = no such curve, though single readings can be large; an effect the other way counts as inactive or inconclusive. Potency is read from the fitted curve at half-maximal effect.
SMILES,HT1080 IDH1KD tx,KB-V1 cytotox,ATXN viability,KB-3-1 cytotox,ATXN2 expr inh,HT1080-NT tox
COc1ccc(C)c2sc(N(CCN(C)C)C(=O)/C=C/c3cccs3)nc12,?,?,?,?,?,21µM*
COc1ccc(C)cc1NC(=O)CNc1ccccc1CN(C)C1CCCCC1,?,i,i,i,-16%,-24%
CCC(=O)N(C1=C(NC(C)C)C(=O)c2ccccc2C1=O)C(C)C,-3%,?,i,?,-22%,-16%
Nc1nc(SCC(=O)Nc2ccccc2Sc2ccccc2)n[nH]1,-18%,15µM*,i,i,-3%,8%
CC1Sc2ccc(S(=O)(=O)N3CCC(C(=O)Nc4cccc(Cl)c4)CC3)cc2NC1=O (stereo not given),?,i,i,15µM*,?,?
O=C(NCC1Cc2cccc(-c3ncccn3)c2O1)C1CCCO1 (stereo not given),.,.,i,.,.,.
O=C(CSCc1cccc(F)c1)N1CCN(c2ccccc2)CC1,-7%,21µM*,i,i,56%,3%
Cc1cc(=O)oc2cc(OCC3CC(c4ccc(Br)cc4)=NO3)ccc12 (stereo not given),5%,21µM*,i,?,-6%,22%
CCCCc1c(-c2cccc(Cl)c2)ncn1CCc1ccccc1OC,?,10µM*,.,?,?,?
CC(=O)c1cccc(N=C2NC(=O)CS2)c1,9%,6.5µM*,i,i,1%,8%
Cc1c(C(=O)Nc2ccccc2)sc2nc(-c3cc4cc(Cl)ccc4oc3=O)[nH]c(=O)c12,.,i,.,i,.,.
Cc1ccc2nc(-c3ccc(SCC(=O)O)nc3)[nH]c2c1,-7%,i,i,i,?,-6%
COc1cc(N2C(=O)CSC23C(=O)N(Cc2ccc(C)cc2)c2ccccc23)cc(OC)c1OC (stereo not given),.,?,i,i,-3%,.
CN1CCN(CCCCC(=O)c2ccccc2)CC1,7%,i,i,i,6%,2%
COCC(=O)Nc1cc(C(=O)N2CCCC2c2nccs2)c2c(c1)nc(-c1ccncc1)n2C (stereo not given),.,.,i,.,.,.
CC(CNC(=O)c1ccc(CSc2nc3ccncc3n2Cc2cccc(F)c2)cc1)c1ccccc1 (stereo not given),.,i,?,i,-34%,.
COc1ccc(C2CC(c3ccc4ccccc4c3)=NN2C(=O)CNC2CCCCC2)cc1 (stereo not given),?,?,.,i,.,23µM*
COc1ccccc1C(=O)Nc1ccc2c(c1)nc(CCNC(C)=O)n2C,14%,i,i,i,14%,24%
COc1ccc(CNC(=O)C2Cc3c(-c4ccccc4Oc4ccccc4)ccnc3O2)cc1OC (stereo not given),-20%,15µM*,i,?,-19%,?
CN(C)CCC(=O)N1c2ccccc2Sc2ccc(Cl)cc21,?,i,i,i,-13%,-3%
Brc1ccc(C2=Nn3c(nnc3-c3n[nH]c4c3CCC4)SC2)cc1,0.65µM*,1.2µM*,?,0.33µM*,-5%,1.2µM*
CC(=O)OCCSc1c(-c2ccccc2)c2cc(Cl)ccc2[nH]c1=O,-2%,23µM*,i,i,4%,-1%
CC(/C=N/n1cnnc1)=C\c1ccccc1,16%,1.8µM*,i,5.2µM*,-28%,12%
O=C(NC(=S)Nc1ccc(CN2CCOCC2)cc1)c1ccc(-c2ccc(Br)cc2)o1,4%,i,i,i,-1%,7%
COc1ccc(OC)c(C(C(=O)NC2CCCCC2)N(C(=O)c2snc(C(N)=O)c2N)c2ccccc2OC)c1 (stereo not given),-9%,i,i,i,-10%,-1%
SMILES,HT1080 IDH1KD tx,KB-V1 cytotox,ATXN viability,KB-3-1 cytotox,ATXN2 expr inh,HT1080-NT tox
Cc1ccc(C(NC(=O)N2CCOCC2)=C(Cl)Cl)cc1F,14µM*,i,i,i,-13%,?
CCOC(=O)C1=C(CC)OC(N)=C(C#N)C1c1cccs1 (stereo not given),22µM*,i,i,i,7%,?
O=C(NCc1cccc(Cl)c1)C1Cc2c(-c3ccccc3Oc3ccccc3)ccnc2O1 (stereo not given),?,?,i,i,?,?
CN(Cc1ccc(Cl)c(Cl)c1)C(c1cc2ccccc2o1)c1nnnn1C(C)(C)C (stereo not given),?,15µM*,?,?,1%,-18%
C[C@@H]1[C@H](C)CC[C@]2(C(=O)O)CC[C@]3(C)C(=CC[C@@H]4[C@@]5(C)CC[C@H](O)C(C)(C)[C@H]5CC[C@]43C)[C@@H]12,.,.,.,.,56µM*,.
CCN1CCN(C(=O)c2ccc(-c3nc4ccccc4s3)s2)CC1,-10%,i,?,i,.,-1%
COCCCNC(=O)c1c[nH]c2ccc(S(=O)(=O)N3CCc4ccccc43)cc2c1=O,?,i,i,?,-36%,?
CCNc1cc2c(cc1O)CCC1C2CCC2(C)C(O)CCC12 (stereo not given),-11%,?,i,?,1%,-9%
Cc1onc(-c2c(F)cccc2Cl)c1C(=O)Nc1cc(S(=O)(=O)N2CCCCC2)ccc1O,-14%,23µM*,i,?,-11%,?
c1ccc(-c2cc(NCCN3CCCCC3)c3ccccc3n2)cc1,21µM*,?,.,?,28µM*,21µM*
COc1cc(C2C3=C(COC3=O)Oc3cc4c(cc32)OCO4)cc(OC)c1OC(C)=O (stereo not given),?,0.65µM*,?,0.23µM*,10%,?
CC1(C)C[C@H]2C3=CCC4[C@@]5(C)CC[C@H](O[C@@H]6O[C@H](C(=O)O)[C@@H](O)[C@H](O)[C@H]6O)[C@@](C)(CO)C5CC[C@@]4(C)[C@]3(C)C[C@H](O)[C@@]2(CO)[C@@H](O)[C@@H]1O (stereo not given in full),13%,i,i,i,16%,10%
Cc1cn(CC(=O)NCCCc2ccccc2)c(=O)[nH]c1=O,1%,i,i,i,0%,2%
